Data on 33 compounds can be found in PubChem BioAssay AID894 (National Center for Advancing Translational Sciences (NCATS), 2007).

Out of some 150,000 compounds screened, about 6,500 (4.3%) were called active. Roughly 12% stayed inconclusive and do not appear here. The call rests on the fitted dose curve; in most records, active means well fitted inhibition curve with a large enough effect (not every such curve was filed as active); inconclusive means small, poorly fitted or top-dose-only effect, or another doubt; inactive means no such curve, though single readings can be large or run the other way. The list comes from a sample in which actives are over-represented; it also holds similar structures and randomly drawn compounds.
On the % scale 0 is the no-effect control and ±100 the full control effect; potency means the concentration at half of the fitted maximal effect.

The assay deals with 15-hydroxyprostaglandin dehydrogenase [NAD(+)] (Homo sapiens) (UniProt P15428). The assay can be described thus: qHTS Assay for Inhibitors of HPGD (15-Hydroxyprostaglandin Dehydrogenase). To be noted: purified HPGD, NADH fluorescence kinetic, PGE2 substrate; activity change, negative = inhibition: hits give low values. The essentials: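 20 nM HPGD preincubated 15 min at room temperature with compound in 50 mM Tris-HCl pH 8, 0.01% Tween 20. Started with 1 mM NAD+ and 30 uM prostaglandin E2; NADH fluorescence (360/450 nm) read 5 times over 30-s intervals, last minus first.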
Sequence of 15-hydroxyprostaglandin dehydrogenase [NAD(+)] (Homo sapiens) (P15428 whole entry, looked up): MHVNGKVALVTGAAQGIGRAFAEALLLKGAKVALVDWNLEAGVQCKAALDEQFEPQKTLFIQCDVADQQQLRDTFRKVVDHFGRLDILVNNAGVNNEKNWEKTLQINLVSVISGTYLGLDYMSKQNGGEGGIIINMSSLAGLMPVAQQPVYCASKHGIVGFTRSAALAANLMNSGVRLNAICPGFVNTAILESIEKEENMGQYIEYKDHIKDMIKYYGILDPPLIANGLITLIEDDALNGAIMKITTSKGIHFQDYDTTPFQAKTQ
(qHTS replaces the single test concentration by a dilution series.)
`CCC(C)(C(=O)Nc1ccccc1C)N(C(=O)CNC(C)=O)c1ccc(C)cc1` (stereo not drawn): the activity change, negative = inhibition was 1.96% (inactive). `Cc1cc([N+](=O)[O-])c(-c2ccc(/C=N/n3cnnc3)o2)cc1Cl`: the activity change, negative = inhibition was -28.3% (inactive). With `Cc1ccc(CN2C(=O)N/C(=C/c3cc(C)n(-c4ccccn4)c3C)C2=O)cc1`, the activity change, negative = inhibition is -12.6% (inactive).

`COc1ccc(OCc2ccc(-c3nc4ccccc4c(=O)n3N)o2)cc1`: the activity change, negative = inhibition is -2.6% (inactive). Still for that read-out and setting: for `CC(C)OC(=O)c1cc(NC(=O)C2C3CCC(O3)C2C(=O)O)cc(C(=O)OC(C)C)c1` (stereo not drawn) the value was -13.2% (inactive); for `O=C(c1cccs1)N1CCN(C(=O)N2CCOCC2)CC1`, 2.42% (inactive). Take `CC(CCc1ccccc1)NC(=O)c1ccc(Br)o1` (stereo not drawn): the Potency is 15.8 µM (active). Take `N#C/C(C(=O)N1CCOCC1)=C1/SC(Cc2ccc(F)cc2)C(=O)N1c1ccccc1` (stereo not drawn): the activity change, negative = inhibition is -13.3% (inactive). The same measure, in the same setting: in the case of `O=C(Cc1ccccc1)NNS(=O)(=O)c1ccc([N+](=O)[O-])cc1` it was -13.6% (inactive); in that of `Cc1ccccc1CN1CCN(C(=O)c2cccc(F)c2)CC1`, 2.95% (inactive). On to `O=C(CCC(=O)c1cccs1)NCc1ccccc1`, for which the Potency is 31.6 µM (active).

For `Cn1cc(/C=C/c2nc3ccccc3c(=O)n2-c2cccc([N+](=O)[O-])c2)c2ccccc21`, the activity change, negative = inhibition was -11.6% (inactive). The same measure, in the same setting: for `N#Cc1cccc(CS(=O)(=O)c2nnnn2-c2cc(C(F)(F)F)cc(C(F)(F)F)c2)c1` the value was -8.91% (inactive). In the case of `CN(Cc1ccccc1)C(=O)CCc1ccccc1`, the activity change, negative = inhibition is -14.5% (inactive).

For the compound `Cc1nc([N+](=O)[O-])nn1C12CC3CC(CC(Br)(C3)C1)C2`, the Potency is 14.1 µM (active).

Turning to `CCOc1ccc(NC(=O)CSc2ncnc3c2sc2ccccc23)cc1`, the activity change, negative = inhibition is -9.21% (inactive). Same read-out and setting: for `CCCNC(=O)c1ccccc1NC(=O)CSCc1ccc(OC)cc1` the value was -5.31% (inactive); for `Cc1cc(C)cc(NC(=S)NCc2ccc(F)cc2)c1`, -19.9% (inactive).

Consider `CC(Sc1cccc[n+]1[O-])C(=O)Nc1cccc(S(=O)(=O)N2CCOCC2)c1` (stereo not drawn), for which the activity change, negative = inhibition is -20.6% (inactive). In the case of `Nc1nnc(SCC(=O)OCc2ccc(Cl)c(Cl)c2)s1`, the activity change, negative = inhibition was -17.6% (inactive). Take `CCCc1nc(SCC(=O)Nc2ccccc2OC)c2c(=O)n(C)c(=O)n(C)c2n1`: the activity change, negative = inhibition is -0.308% (inactive). Regarding `COc1ccc(NC(=O)COC(=O)c2ccc(NS(=O)(=O)/C=C/c3ccccc3)cc2)cc1`, the activity change, negative = inhibition is -13.7% (inactive). Consider `O=C(CN1CCN(S(=O)(=O)c2ccc(Br)cc2)CC1)Nc1ccccc1C(=O)c1ccccc1`, for which the activity change, negative = inhibition was -12.5% (inactive). Turning to `Cc1ccc(NC(=O)CSCC(=O)NC2CCCCC2)cc1`, the Potency was 15.8 µM (active). As for `Cc1ccc(C(=O)N/N=C/c2sc(=O)n(Cc3cccc(C(=O)O)c3)c2Cl)cc1`, the Potency is 28.2 µM (active).

On to `Cc1cc(C)nc(SC2CCCCC2NS(=O)(=O)c2ccc(Cl)cc2)n1` (stereo not drawn), for which the activity change, negative = inhibition is -1.86% (inactive). On to `Cc1cccc(Nc2ccccc2C(=O)NCc2ccco2)c1C`, for which the activity change, negative = inhibition was -6.4% (inactive). As for `CCN(CC)CCNCc1ccc(OCc2ccc(Cl)nc2)c(OC)c1`, the activity change, negative = inhibition was -2.75% (inactive). As for `COc1ccc(-c2cc(C(=O)NCc3ccco3)no2)cc1OC`, the activity change, negative = inhibition is -10.4% (inactive). As to `Cc1cc(Cl)ccc1NC(=S)NCCCN1CCCC1=O`, the activity change, negative = inhibition was -1.25% (inactive). In the case of `Cc1ccc(Cl)cc1N1CCN(C(=O)c2cccc3c(=O)c(C)c(-c4ccccc4)oc23)CC1`, the activity change, negative = inhibition is 0.844% (inactive).

For the compound `CCOc1ccc2cc(C#N)c(SCC(=O)OC)nc2c1`, the activity change, negative = inhibition was -15% (inactive).

In the case of `Cc1onc(-c2ccccc2)c1C(=O)N1CCOCC1`, the activity change, negative = inhibition is 0.967% (inactive).
